# GLP-1R agonist – qHTS of GLP-1 Receptor Agonists | HEK293 GLP-1R CRE-luciferase, luminescence, 4-6 h; cells express a hypersensitive GLP-1R form | 380,000 tested, 0.007% active | AID 624172, 2012 | Glucagon-like peptide 1 receptor (Homo sapiens), P43220 | Potency, µM (doses to about 45.6 µM), for the others: at the highest dose activation, actives largely listed as activators; note: % of control where 0% means no effect
# GLP1R inv ag – qHTS of GLP-1 Receptor Inverse Agonists (Inhibition Mode); HEK293 GLP-1R CRE-luciferase, luminescence, 24 h; GLP-1R form is constitutively active; Glucagon-like peptide 1 receptor (Homo sapiens), P43220; AID 624417, 2012; Potency, µM (doses to about 38.3 µM), inactives show at the highest dose activity change, negative = inhibition, usual class: inhibitors; 410,000 tested, 1.6% active; note: % is set by controls: 0 for no effect and ±100 for the full control effect; nearly all actives have a fitted effect of over 55% in size
#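 Inverse agonists were sought by their lowering of basal cAMP reporter luciferase output in HEK293 cells stably carrying constitutively active human GLP-1R, after 24 h compound treatment.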
# RGS4 inhibitor – Inhibitors of Regulator of G Protein Signaling (RGS) 4: qHTS | Potency, µM (doses to about 114 µM), inactives show top-dose activity change, negative = inhibition, hits mostly inhibitors | Regulator of G-protein signaling 4 (Homo sapiens), P49798 | 390,000 tested, 0.039% active | Transcreener GDP fluorescence polarization, RGS4-accelerated GTP hydrolysis; note: % is set by controls: 0 for no effect and ±100 for the full control effect; nearly all actives have a fitted effect of over 75% in size
#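 MLSMR compounds (23 nl, pin-transferred) preincubated 10 min at room temperature with a 500nM (2x) first reagent, then RGS4 at 900nM (2x) plus Transcreener GDP mix added; fluorescence polarization (620/688 nm) read before and after 90 min at 30 °C.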
# PTHR1 agonist – qHTS for PTHR1 Agonists: Primary Screen. HEK293 GP2 PTHR1 cells, GloSensor cAMP luminescence, 1 h. Potency, µM (top dose mostly 115 µM), inactives show top-dose activation, usual class: activators. 410,000 tested, 0.075% active; note: nearly all actives have a fitted effect of over 55% in size
# Target sequence (Q03431 whole entry, looked up): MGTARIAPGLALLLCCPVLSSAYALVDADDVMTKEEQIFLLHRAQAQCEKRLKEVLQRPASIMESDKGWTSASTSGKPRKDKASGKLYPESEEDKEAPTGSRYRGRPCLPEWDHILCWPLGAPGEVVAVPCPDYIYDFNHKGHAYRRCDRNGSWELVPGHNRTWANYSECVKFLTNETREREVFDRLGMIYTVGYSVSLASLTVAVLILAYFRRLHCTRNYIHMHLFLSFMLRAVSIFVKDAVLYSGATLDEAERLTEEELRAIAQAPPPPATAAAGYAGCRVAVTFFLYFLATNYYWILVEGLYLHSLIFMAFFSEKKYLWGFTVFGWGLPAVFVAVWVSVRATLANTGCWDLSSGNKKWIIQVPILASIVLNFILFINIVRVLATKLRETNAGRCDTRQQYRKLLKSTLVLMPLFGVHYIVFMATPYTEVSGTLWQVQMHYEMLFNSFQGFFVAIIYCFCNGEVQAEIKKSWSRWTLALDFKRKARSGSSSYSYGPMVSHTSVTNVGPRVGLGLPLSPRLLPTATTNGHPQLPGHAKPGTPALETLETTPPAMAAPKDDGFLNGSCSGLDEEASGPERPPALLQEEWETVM
#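 HEK-293-derived GP2 cells expressing PTHR1 and a GloSensor cAMP reporter, 3,000/well, plated overnight, given luciferin plus IBMX (each 0.5 mM as added) for 1 h at 37 °C, then compound for 1 h at 37 °C. Luminescence was read after 15 min at room temperature.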
# GLP1R cytotox – qHTS of GLP-1 Receptor Inverse Agonists: Cytotox Screen; HEK293 cAMP-luciferase reporter cells, luminescence, 24 h; Potency, µM (titrated, usually from 38.3 µM), for inactives: at the highest dose activity change, negative = inhibition, actives largely listed as inhibitors; 410,000 tested, 0.13% active; AID 624418, 2012;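 note: loss of luciferase light is scored as toxicity; % is set by controls: 0 for no effect and ±100 for the full control effect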
#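 Cells in DMEM/10% Nu serum/1% pen-strep, 1536-well format. Pre-incubated 12 h, dosed with 23 nL compound, incubated a further 24 h. Luciferase detection, 12 min at room temp, luminescence.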
# KAT2A inh – qHTS Assay for Inhibitors of GCN5L2; 390,000 tested, 0.21% active; GCN5L2 HAT assay, ThioGlo1 CoA-SH fluorescence; Potency, µM (top dose mostly 58.9 µM), inactives show at the top dose activity change, negative = inhibition, actives largely listed as inhibitors; note: % is set by controls: 0 for no effect and ±100 for the full control effect
#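 qHTS, 1536-well. 20nM enzyme, pH 7.5 HEPES/EDTA/Tween-20 buffer; 15 min compound preinc., RT. Start: 75uM H3(1-25), 70uM AcCoA, 50uM ThioGlo1. Read Ex340/Em540 at t=0 (autofluorescence flag) and t=20 min.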
# * hit, by the source's call; i = inactive; ? = inconclusive; . = no result shown; ! = a repeat was not active; [ ] = remark or other dose. A selection: hits, their analogues and other compounds. The true share with any hit is near 1.8%. Calls come from the whole dose curve; as a rule, active = well fitted curve in the direction sought with a large enough effect; inconclusive = small, poorly fitted or top-dose-only effect, or another doubt; inactive = no such curve, though single readings can be large; an effect the other way counts as inactive or inconclusive. Potency is the fitted concentration of half-maximal effect.
SMILES,GLP-1R agonist,GLP1R inv ag,RGS4 inhibitor,PTHR1 agonist,GLP1R cytotox,KAT2A inh
O=C(Nc1cccc(Cl)c1)Nc1nccs1,2.7%,0.0%,12.5%,?,?,-5.1%
COc1ccc2c(-c3ccccc3)cc(N3CCOCC3)nc2c1,9.9%,10µM*,20.6%,i,17.4%,-15.6%
CCc1nc2c(OCc3ccccc3)cccn2c1N(Cc1ccccc1)C(C)=O,-1.5%,?,.,-18.5%,2.5%,.
O=S(=O)(NCC(c1ccco1)N1CCCCC1)c1ccccc1C(F)(F)F (stereo not given),-9.0%,10µM*,11.8%,-6.8%,-2.1%,-4.7%
c1ccc(COc2ccc(OCCCCN3CCCC3)cc2)cc1,-6.6%,11.2µM*,10.9%,-10.6%,-18.2%,-3.8%
Cc1cnc(CNc2cc(-c3ccccc3C(F)(F)F)ncn2)cn1,.,.,.,.,.,-13.9%
CCCCC1CCC(C(=O)Nc2ccccc2N2CCOCC2)CC1 (stereo not given),-5.7%,10µM*,19.3%,-17.8%,2.8%,-2.2%
CCOC(=O)Cc1ccc(NC(=O)c2ccccc2Br)cc1,17.4%,?,-0.5%,-10.7%,-9.5%,-10.2%
CC1CC=C(c2ccccc2)C(=S)N1 (stereo not given),1.5%,10µM*,6.7%,i,?,-2.3%
O=C(NCc1ccccn1)Nc1cc(Cl)ccc1Cl,6.1%,-27.9%,-18.2%,-3.3%,0.5%,-12.5%
CCOC(=O)c1nn(-c2ccccc2F)c(-c2ccccc2)c1C(=O)c1ccccc1,-15.5%,?,15.1%,-18.4%[57.5 µM],-3.3%,-5.4%
O=C(c1cc(COc2ccc(F)cc2Cl)on1)N1CCN(C2CCCCC2)C(=O)C1,11.4%,10µM*,5.3%,-36.1%,-11.3%,-3.9%
O=C(CNC(=O)C(c1ccccc1)c1ccccc1)OCC(=O)c1ccc2ccccc2c1,.,.,-12.2%,.,.,.
O=C(COC(=O)CN1C(=O)C2CCCCC2C1=O)Nc1cc(F)ccc1F (stereo not given),5.7%,8.5%,-12.4%,-2.3%,-4.7%,-14.3%
NC(=O)c1ccc(-c2ncc(-c3ccccc3)o2)cc1,-4.7%,5.62µM*,23.5%,-30.2%,5.3%,-26.9%
COc1ccc(Cl)cc1Cn1c(C)c(C(=O)NCc2cccc([N+](=O)[O-])c2)sc1=O,8.5%,?,.,i,-5.2%,.
CCCCCCSc1ccc([C@H]2N[C@@](Cc3ccccc3)(C(=O)OC)[C@H]3C(=O)N(CC)C(=O)[C@@H]23)cc1,-1.5%,-9.7%,-1.6%,-17.5%,-16.0%,-4.3%
CNC(=O)c1nnsc1S(=O)(=O)c1ccc(Cl)cc1,-7.6%,4.47µM*,?,-28.1%,?,?
Cc1ccc(CNC(=O)Cc2c(C)c3c(cc(C)c4c(C)coc43)oc2=O)cc1,.,6.1%,-37.7%,15.8µM*,8.2%,-1.2%
C(=C\c1ccccc1)/C=N/N1CCN(c2ccccn2)CC1,8.1%,3.55µM*,7.5%,i,-1.8%,1.1%
Cc1ccsc1/C=N/Nc1cccc(C(=O)O)c1,-9.2%,4.47µM*,-10.6%,-25.3%,-3.5%,-3.1%
Cc1cccc(NC(=O)CN(C)C(=O)c2ccc(N3CCCCCC3)c([N+](=O)[O-])c2)c1C,13.5%,11.2µM*,-0.5%,i,-22.8%,-2.0%
COc1ccc(SC[C@H](Cc2ccccc2)N2CC[C@@H](NC(=O)OCc3ccccc3)CCC2=O)cc1,8.7%,?,-6.6%,-5.9%,-15.5%,-4.2%
CN1/C(=C\C(=O)COC(=O)c2ccccc2O)C(C)(C)c2ccccc21,12.9%,?,1.9%[56.9 µM],-34.8%,-1.9%,-8.6%
O=C(NCCOc1nc(N2CCOCC2)nc(N2CCOCC2)n1)Nc1ccccc1,2.3%,45.4%,24.4%,i,20.1%,-13.7%
SMILES,GLP-1R agonist,GLP1R inv ag,RGS4 inhibitor,PTHR1 agonist,GLP1R cytotox,KAT2A inh
NC(=O)C(C(=O)/C=C/c1ccc(Cl)cc1)=C1SCCS1,-8.1%,3.98µM*,-24.9%,-42.4%,-28.4%,-23.4%
Cc1cc(NC(=O)C(C)SCC(=O)Nc2ccccc2C(C)(C)C)no1 (stereo not given),-3.7%,-2.8%,8.8%,-13.0%,-1.3%,2.4%
COc1ccccc1C(=O)NCCC(=O)NC1CCC(C)CC1 (stereo not given),12.9%,-1.8%,0.5%,-7.6%,-11.5%,-7.2%
O=C(/C=C/c1ccc(S(=O)(=O)N2CCOCC2)cc1)NCc1ccc(Cl)cc1,11.7%,3.55µM*,-11.4%,-18.5%,-1.3%,-7.1%
CC(C)c1ccc(NC2CCCN(C(=O)c3ccsc3)C2)cc1 (stereo not given),-1.0%,10µM*,-21.5%,-37.6%,20.8%,-33.3%
O=C(NCCc1cccs1)c1ccc(Cl)cc1,-0.6%,10µM*,11.7%,-56.0%,-8.4%,-8.4%
CC(NC(=O)/C(=C/c1ccc(OC(F)F)cc1)c1ccccc1)c1ccccc1 (stereo not given),-13.3%,4.47µM*,3.1%,-46.6%,21.5%,-9.2%
CCc1ccc(N2C(=O)C(Cl)=C(N3CCOCC3)C2=O)cc1,0.2%,31.2%,-14.6%,i,-2.4%,-5.4%
COc1ccc(S(=O)(=O)N2CCC(O)(c3ccc(Cl)cc3)CC2)cc1,-6.0%,?,-13.4%,-17.2%[57.5 µM],-16.5%,-5.7%
CCCCNC(=O)C1C(c2ccccc2)=Nc2ccccc2N1C(=O)c1ccc(C(F)(F)F)cc1 (stereo not given),.,?,.,-28.0%,-9.8%,.
CC1(C)CN(c2ccccc2)C(=O)[C@H]1CC(=O)Nc1ccccc1,16.1%,8.8%,.,-23.9%,6.5%,.
C=CCc1cccc(/C=N/NC(=O)CCCNc2ccc(C)cc2)c1O,3.1%,10µM*,-7.8%,i,?,-11.9%
CCN1CCN(c2ncnc3c2c(-c2ccccc2)cn3-c2ccc(F)cc2)CC1,3.7%,-6.4%,-14.4%,i,2.7%,-7.1%
